Our source for the PBM binding z-score values is the supplement of paper PMC6555819.

For the experiment, the system named is VDR:RXRa (NR concentration 270 nM, RXRa partner concentration 90 nM). The experiment in a line: PBM binding z-score (relative to random genomic background probes); higher = stronger binding; sequences stand for … in GC…GCGATTGACAGCGTAGAATGAAGG
Here is the method: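 Protein-binding microarray (Agilent 4x180K custom design, double-stranded 60-nt probes: 5' GC cap, 34-nt variable region, 24-nt constant primer region; full probe sequence given). Purified or IVT nuclear receptor:RXRα heterodimers (3:1 NR:RXRα, mostly 270:90 nM) or homodimers were incubated for 1 h in PBS with 2% milk and no ligand, then detected with Alexa488 antibodies. Fluorescence from o1-orientation probes (~5 replicates averaged) was converted to z-scores against 500 random hg19 background probes. Variable regions are seed direct-repeat (DR0–DR5) sites, all their single-nucleotide variants and half-site ablations.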
Regarding CCAGCTAGGTCAATGGTCAGCTAAAGCAGCTCGC, the PBM binding z-score was found to be 1. CAAACTAGGTCACCGGAAGCTCAAAGTCCGCATG gave a PBM binding z-score of 2.23. Turning to GCTGGTAGGTCAACTGATGGTCAGCTAAAGCTCG, the PBM binding z-score came out at 2.01. As to GCGACTGGGGCATCAGCTGGTTACCATAACTTAA, the PBM binding z-score was -0.49. The same measure for ATACCAAGGTGATCGTGAGGTTGTTGATACTAAC: 0.679; for ATCTCCAGGTAAAGATAGTTCAGTGAATGCAAAT: 0.845. The same measure for TATCCTAGGTCATTCAGGGGCCAGTATAGAAAGC: 3.57; for TCATATAGGTAAATGGTGAAAGTCGGTGTGGTAA: 0.561; for CGTCCAAGGTCATAGGAGGTCAGTCAAGACAGAT: 6.72. Turning to ACTAGTTGGTCAGCTGTGGTCACACACAATTCGG, the PBM binding z-score came to 0.029. As for GCTGCTAGGTCAGGTTGGTCAGCCAACGGGTACG, the PBM binding z-score is 0.447.

ATATGTAGGTTACATCCGGGTCATTCCGGCTATG yielded a PBM binding z-score of 3.88.

CCGACTGGGGCATAAGGTTACCATAAGCCAGCCC registered a PBM binding z-score of -0.0909. With CCTACTGGGCCATTCAGAGGTCATTGAGCATATG, the PBM binding z-score stood at 4.17. The same measure for CAGACTAGGTCAGGGCCAGTATAGGAGGAACGTT: -0.0309. In turn, GCTCGGAGGACAAGGTAAGAGCTTTGTCCGTAGA displayed a PBM binding z-score of -0.675.

Sequence CTCGAAAGGTAGTGCTCAGGTGAGTATACCAAAC returned a PBM binding z-score of -0.361.

Sequence GCTTCTAGATCAAGGTTAAGAAAGACTAAGCTAA returned a PBM binding z-score of 0.384. With CAAACTAGATCACAGAGGTCAAAGTCCGTGCGTA, the PBM binding z-score came to 5.7. GAAACGAGGGCAAAGTTGATAGCATCTGTCGACG had a PBM binding z-score of 1.69.

Sequence TCTCGGAGGACACAAAAGGTCAGAGCTCGACATC yielded a PBM binding z-score of 3.17.

AGAACGAGGTTATACGTAGATCAGGGAAGAAAGT gave a PBM binding z-score of 1.08. As for ATATGTAGGTTACATCCGCGTCATTCAGGCTATG, the PBM binding z-score came to 0.515. CGTCGAAGGTCAGCAGGTCAGTGAAAGCGACGTG gave a PBM binding z-score of 3.61.

TCATATAGGTAAATGCTAGGCGAAAGTCCGATCT showed a PBM binding z-score of 0.812. The same measure for ATATGTAGGTGAGCTGGGGTCATTCAGACTAGGC: 5.66; for TCATATAGGTCATACAGGTGAAAGTCGGCATCTA: 5.01. Take CCTGCTAGGTGATGGTCAGCTAATCTACAGTATG: the PBM binding z-score is -0.759. Then TAGCCTAGGTCAGATCGGGACAGTATACGCTATA, with 1.23; and CCTACTGGGCCAAAAGGGTCATTGATGCCGATAA, with 4.44. For the sequence ACCCGGAGGACAAAGGTCAGAGCTACGCCAGTGA, the PBM binding z-score was determined as 3.2. TTACCAAGGTGAGCTGAGGTCGTTCATCCAACTC yielded a PBM binding z-score of 4.32.

ATCTCTAGGTAAGACTCAGTTCAGTAAAGAACGC displayed a PBM binding z-score of 1.12. The same measure for ACAGACAGGTGAGTGAATGTAACTCAGCTGGACG: -0.36; for AGTCAAAATTCATCTAGGTAACGTAAGATATGCT: -0.0109; for CCTCCGAGGACAACAGGAGGTCAGAGCTGCCAGA: 2.27.

Sequence ATATGTAGGTAAAGGGTCATTCAGGTTGGTTCGC had a PBM binding z-score of 5.54. In turn, CGTCCAAGGTCAAGGTCAGGGAAAGAGACTCGAA had a PBM binding z-score of 4.97. As for CCTAGTTGGTCAAGGTCAGACACGCTATAGGTAC, the PBM binding z-score was determined as 2.83. The sequence TCATATAGGTTAACAGGTGAAAGTCCGTAAGTTA registered a PBM binding z-score of 2.04.
